Most compounds without a hit are left out; they make up all but 6.3% or so of the library.
ATXN2 expr inh = reduces ATXN2 reporter expression in HEK-293 cells; Potency, µM (top dose mostly 57 µM), without a hit: top-dose activity change, negative = inhibition, actives largely listed as inhibitors; AID 1745845; HEK-293 ATXN2-luciferase reporter, luminescence, 24 h; 360,000 tested, 0.72% active; note: % is set by controls: 0 for no effect and ±100 for the full control effect; nearly all actives have a fitted effect of over 55% in size
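qHTS (up to 57 uM final) was run with 24 h compound exposure of reporter cells at 37 °C. Each well was multiplexed: SteadyGlo luminescence measured ATXN2-luciferase expression after a fluorogenic Gly-Phe-AFC viability readout (25 uM final).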
HepG2 viability = counter-screen for TGF-b inhibitors: cytotoxicity in HepG2 cells | HepG2 CAGA-GFP viability, ATP luminescence, 18 h | Potency, µM (series often up to 46.1 µM), for the others: top-dose activity change, negative = cytotoxicity, actives largely listed as cytotoxic | 410,000 tested, 0.76% active
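HepG2 CAGA-GFP cells (1000/well, DMEM with 1% FBS) received compound, then TGF-beta at 500 pg/mL final, and were incubated 18 hours at 37 degrees C. Viability was read by CellTiter-Glo luminescence. Media-only wells were set as complete cell-killing and DMSO as no toxicity.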
RORgamma inh = inhibitors of mouse ROR gamma transcriptional activity. Drosophila S2 Gal4-RORgamma UAS-luciferase reporter, 20 h. AID 2551. P51450. Potency, µM (series often up to 53.6 µM), for the others: top-dose activity change, negative = inhibition, usual class: inhibitors. 310,000 tested, 5.4% active; note: % is set by controls: 0 for no effect and ±100 for the full control effect; nearly all actives have a fitted effect of over 60% in size
Target sequence (P51450 whole entry, looked up, the tested form may be a part): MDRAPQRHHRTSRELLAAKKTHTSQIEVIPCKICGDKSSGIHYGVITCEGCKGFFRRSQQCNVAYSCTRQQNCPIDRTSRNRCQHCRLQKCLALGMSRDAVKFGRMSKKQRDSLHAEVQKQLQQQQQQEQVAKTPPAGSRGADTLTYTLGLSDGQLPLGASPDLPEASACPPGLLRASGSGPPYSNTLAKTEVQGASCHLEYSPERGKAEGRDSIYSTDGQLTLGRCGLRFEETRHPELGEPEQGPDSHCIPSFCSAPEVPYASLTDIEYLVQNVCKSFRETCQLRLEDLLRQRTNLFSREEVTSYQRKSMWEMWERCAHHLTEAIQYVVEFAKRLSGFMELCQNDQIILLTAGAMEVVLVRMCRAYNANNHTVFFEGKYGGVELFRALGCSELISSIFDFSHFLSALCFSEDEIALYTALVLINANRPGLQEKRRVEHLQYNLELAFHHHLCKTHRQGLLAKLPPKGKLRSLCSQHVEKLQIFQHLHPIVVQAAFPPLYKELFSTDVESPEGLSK
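Compounds are pin-transferred onto Drosophila Schneider cells expressing a copper-inducible Gal4–ROR gamma transactivation domain fusion. After 1 hr, copper sulfate is added to 700 uM final; luciferase is read 20 hr later.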
TGFb inhibitor = inhibitors of TGF-b signaling; 410,000 tested, 1.2% active; Potency, µM (titrated, usually from 46.1 µM), inactives show at the top dose activity, negative = inhibition, hits mostly inhibitors; AID 588855; HepG2 CAGA-GFP TGF-b/SMAD3 reporter, GFP fluorescence, 18 h; TGF-beta stimulated, 500 pg/mL final; note: % is set by controls: 0 for no effect and ±100 for the full control effect; nearly all actives have a fitted effect of over 65% in size
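HEPG2 CAGA-GFP, 1000 cells/well; 2 h settle, 37 C; cpd via pin tool; TGF-b 500 pg/mL final; 18 h, 37 C; GFP imaging ex488/em500-530; %Activity normalised to -TGF-b and +DMSO controls; CRC fit, curve class.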
VP16 counter = Gal4-VP16 reporter inhibition counter-screen. 310,000 tested, 3.5% active. Potency, µM (highest dose often 53.6 µM), for the others: at the top dose activity, negative = inhibition, most hits filed as inhibitors. Drosophila S2 Gal4-VP16 UAS-luciferase, luminescence, 20 h. AID 2546;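 note: Gal4-VP16 expression switched on by copper sulfate through the metallothionein promoter; % is set by controls: 0 for no effect and ±100 for the full control effect; nearly all actives have a fitted effect of over 50% in size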
ATXN viability = cell viability loss in ATXN counter-screen. Potency, µM (series often up to 56.7 µM), actives largely listed as cytotoxic. 400,000 tested, 0.49% active. S2 cells (HEK-293 line with an ATXN2-luciferase reporter) viability, CellTiter-Fluor protease fluorescence, 24 h; note: nearly all actives have a fitted effect of over 40% in size
An asterisk follows results filed as active; i = inactive; ? = inconclusive; · = not tested or not shown. Calls come from the whole dose curve; as a rule, active = well fitted curve in the direction sought with a large enough effect; inconclusive = small, poorly fitted or top-dose-only effect, or another doubt; inactive = no such curve, though single readings can be large; an effect the other way counts as inactive or inconclusive. Potency is the fitted concentration of half-maximal effect.

SMILES	ATXN2 expr inh	HepG2 viability	RORgamma inh	TGFb inhibitor	VP16 counter	ATXN viability
Cc1cc(C)c2c(=O)n(CC(=O)Nc3cccc(F)c3)sc2n1	-19.0%	-91.7%	?	?	?	i
CC(C)(C)c1ccc(C(=O)Nc2ccc(Cl)cc2)cc1	36.9%	-12.4%	3.1%	29.9%	-4.7%	i
CC(C)C[C@H](NC(=O)c1nc[nH]c1C(=O)N[C@@H](CCCCN)C(=O)OC(C)(C)C)C(=O)OC(C)(C)C	1.3%	-8.9%	·	-3.5%	·	i
Cc1ccc(S(=O)(=O)N(C)C)cc1NC(=O)c1cncc(Br)c1	?	-25.6%	10µM*	?	2.51µM*	i
COc1ccc(-c2csc(NC(C)=O)n2)cc1OC	22.0%	2.2%	50.5%	7.1%	18.8%	i
S=C(c1cn(Cc2ccc(Br)cc2)c2ccccc12)N1CCOCC1	-21.1%	-45.3%	14.1µM*	-48.4%	?	i
CCOc1cc(NC(=S)NCC2CCCO2)c(OCC)cc1NC(=O)c1ccccc1F (configuration not stated)	-22.3%	1.1%	3.16µM*	14.9%	7.94µM*	i
COc1ccccc1-n1c(-c2ccccc2)n[nH]c1=S	-6.4%	-43.1%	7.08µM*	10.5%	?	i
CN(C)CCCN(C(=O)c1cc(-c2cccs2)nc2ccccc12)c1nc2c(F)cccc2s1	-25.1%	-85.1%	?	?	-22.5%	i
Cc1ccc(-n2ncc3c(NNC(=O)c4ccco4)ncnc32)cc1C	11.1%	-11.7%	3.55µM*	-17.2%	7.08µM*	i
COc1cc(OC)c2c(-c3ccccc3)cc(=O)oc2c1C(CCN1CCCC1)c1ccc2c(c1)OCO2 (configuration not stated)	0.0%	-7.9%	?	?	?	?
CCc1ccc(CN(C)Cc2nc(COc3ccccc3)no2)nc1	1.7%	-20.1%	12.6µM*	-6.6%	6.1%	i
O=C(NNc1ccccc1[N+](=O)[O-])NC1CCCCC1	·	-23.4%	-73.7%	5.2%	-2.1%	i
O=C1CN(C(=S)NC(=O)c2ccc(-c3ccccc3)cc2)CCN1	·	15.0%	1.78µM*	17.2%	10µM*	?
Cc1cc(OCC(=O)NNC(=S)NCC2CCCO2)cc(C)c1Cl (configuration not stated)	5.9%	-24.1%	3.16µM*	0.0%	6.31µM*	i
CS(=O)(=O)N(CC(=O)Nc1ccc(CC#N)cc1)c1ccc(C23CC4CC(CC(C4)C2)C3)cc1	-27.8%	-38.4%	38.3%	7.08µM*	?	?
O=S(=O)(Nc1cccc(C(F)(F)F)c1)c1ccc(-c2cnc(C3CC3)o2)cc1	?	12.6µM*	·	?	·	?
CCc1cc(C(=O)NCCN2Cc3ccccc3OC(c3ccsc3)C2)n(C)n1 (configuration not stated)	·	·	·	·	·	i
O=C(CC(O)(c1ccccc1)C(F)(F)C(F)F)c1cccs1 (configuration not stated)	2.2%	6.7%	22.0%	-11.6%	26.6%	i
CCc1ccc(S(=O)(=O)Nc2ccc(O)c3ccccc23)cc1	·	-103.8%	-26.9%	?	-10.3%	i
CCN(CC)C(=O)[C@H]1C[C@H](CC(=O)NCC23CC4CC(CC(C4)C2)C3)C(=O)N2CCc3c([nH]c4ccc(Cl)cc34)[C@]12C	?	-92.3%	·	12.6µM*	·	?
COc1ccc(/C=C/C(=O)CCC(=O)O)cc1	42.2%	-70.5%	-5.5%	0.0%	-4.9%	i
O=C(CCC(=O)N1CCOCC1)NCc1cccc(C(F)(F)F)c1	·	5.1%	·	8.6%	·	i
CN1C(=O)C(C)(C)c2cc(S(=O)(=O)NCc3ccc(C(=O)Nc4ccc(Cl)cc4)cc3)ccc21	·	-27.9%	·	3.98µM*	·	·
CC1CCN(CCCNC(=O)c2cc3c(s2)-c2ccccc2OC3)CC1	?	-64.9%	-12.0%	?	2.0%	i
CCOC(CNCc1cc(C)c2[nH]c3ccccc3c2c1C)OCC	?	-77.2%	·	?	·	i
COc1ccc(-c2n[nH]c(C)c2-c2cnn(-c3ccccc3)c2)c(O)c1C	?	-103.5%	11.2µM*	12.6µM*	?	i

High-throughput results from PubChem.
